Experimental data published in PubChem BioAssay (NCI).
This is part of a sample that, as a whole, favours compounds with a hit. Of some 83,000 tested, about 20% had one in any assay.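 Single-concentration screen, 48 h exposure, 96-well plates. Endpoint: percent growth. Below 10 = active.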 A number with no mark means an inactive call. The source made the active and inactive calls.

Tests used:
Assay in all cases: NCI-60 one-dose screen, 48 h (100 = growth as untreated, 0 = no growth, -100 = all killed)
Settings in all cases: 10 µM unless noted
[1] = system: T-47D breast
[2] = system: BT-549 breast
[3] = system: SW-620 colon
[4] = system: MCF7 breast
[5] = system: HCT-116 colon
[6] = system: HCC-2998 colon
[7] = system: KM12 colon

| Structure (SMILES) | growth [1] | growth [2] | growth [3] | growth [4] | growth [5] | growth [6] | growth [7] |
| --- | --- | --- | --- | --- | --- | --- | --- |
| Oc1ccc(-c2nnc(SCc3ccc(O)c4ncccc34)o2)cc1 | 11.1% | 12.8% | 16.3% | 2.57% (active) | 7.61% (active) | 22.5% | 9.65% (active) |
| C#Cc1ccc(NC(=O)c2ccc(/C=C/C(=O)c3nccn3C)cc2)c(F)c1 | 14.6% | 40.2% | 18.9% | 11% | 18% | 82.6% | 23.5% |
| COc1ccc([C@@H]2[C@@H](O)C(=O)N2c2cc(OC)c(OC)c(OC)c2)cc1 | 67.1% | -13.4% (active) | 19.4% | 11.9% | 3.82% (active) | 21.8% | 14% |
| CCCCCCNC(=O)Oc1ccc(/C(=C(\C)c2ccc(OC)cc2)c2ccc(OCCN(C)C)cc2)cc1 | 68.1% | 85.1% | 83.6% | 23.6% | 37.2% | 88.3% | 99.2% |
| O=C(NNc1nc2cc(F)c(F)cc2n2cccc12)c1ccncn1 | 15.1% | 28.7% | 23.5% | 6% (active) | 20.4% | 53.3% | 21.4% |
| CC(C)c1nn(-c2ccccc2)c(N2CCCCC2)c1/C=N/NC(N)=S | 66.8% | 85.2% | 101% | 75.7% | 79.1% | 105% | 103% |
| CCN1C(=O)N(CC)C2SC(N/N=C/c3ccccc3F)=NC21 (stereo not given) | 61.9% | -20.1% (active) | 19% | 16.2% | 13.6% | 17.1% | 11.8% |
| C#C[C@]1(O)CC[C@H]2[C@@H]3CC=C4c5sc(Nc6cc(OC)ccc6OC)nc5CC[C@]4(C)[C@H]3CC[C@@]21C | 22.8% | 30.2% | 18.4% | -2.69% (active) | 19.3% | 62.4% | 24.6% |
| CCOC(=O)Nc1ccc(-c2nc(-c3cccc(O)c3)c(-c3ccnc(Br)c3)[nH]2)cc1 | 14% | 35.4% | 28.2% | 13.9% | 19.2% | 56.2% | 22.3% |
| CCC(C)[C@H]1OC(=O)[C@H](C(C)C)N(C)C(=O)[C@@H](C(C)C)OC(=O)[C@H](C(C)C)N(C)C(=O)[C@@H](C(C)CC)OC(=O)[C@H](C(C)C)N(C)C1=O (stereo not given in full) | 3.65% (active) | 0.725% (active) | 17.3% | 8.27% (active) | 8.58% (active) | 23.4% | 15.7% |
| O=C(Nc1cccc(-c2nc(-c3ccc(NC(=O)c4cccs4)cc3Cl)no2)c1)Nc1ccc(NC(=O)C2CC2)c(C(F)(F)F)c1 | -50.2% (active) | -19.1% (active) | -49.9% (active) | -40% (active) | 1.27% (active) | -55% (active) | -65.5% (active) |
| CN1CCN(c2ccc3c(C(N)=O)c(NC(=O)c4ccc(C(C)(C)C)cc4)sc3c2)CC1 | 92.3% | 89.9% | 43.6% | 39.7% | 37.6% | 96.2% | 81.7% |
| CCNC(=O)Oc1ccc(/C(=C(/C)c2ccc(Cl)cc2)c2ccc(OCCN(C)C)cc2)cc1 | 54.8% | 77% | 82.2% | 18.1% | 43% | 81.2% | 89.8% |
| COc1cc(C2=NN(C(C)=O)C(c3ccc(N4CCOCC4)cc3)C2)cc(OC)c1OC (stereo not given) | 97.1% | 92.2% | 105% | 96.3% | 95.7% | 107% | 106% |
| CC(=O)Nc1nc2c(s1)C1=CC[C@H]3[C@@H]4CC[C@H](C(C)=O)[C@@]4(C)CC[C@@H]3[C@@]1(C)CC2 | 68% | 62.3% | 82.3% | 20.6% | 60.4% | 96.9% | 47.7% |
